Consider 20 compounds from PubChem BioAssay (NCATS).

Unmarked numbers belong to inactive results. Results filed as inconclusive are left out. The source made the active and inactive calls. The call rests on the fitted dose curve; in most records, active means well fitted curve in the direction sought with a large enough effect; inconclusive means small, poorly fitted or top-dose-only effect, or another doubt; inactive means no such curve, though single readings can be large; an effect the other way counts as inactive or inconclusive. Where a SMILES comes first, the peptide text is derived from it. [ ]: non-standard residue; d: D form. The star is where a group is joined. AFC = O=c1cc(C(F)(F)F)c2ccc(N*)cc2o1; 2Abz = Nc1ccccc1C(=O)O

Assay [1] addresses Glutathione peroxidase 1 (Homo sapiens) (UniProt P07203). The assay is described as follows: Primary qHTS Assay for Inhibitors of Recombinant Selenoprotein Glutathione Peroxidase 1 (GPX1) (AID 1845191). Further: nearly all actives have a fitted effect of over 65% in size. Further: potency means the concentration at half of the fitted maximal effect. The method in brief: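 NADPH consumption tracked by fluorescence at 340/450 nm between t=0 and t=15 min, room temperature. Final mix: 10 nM GPX1, 100 nM glutathione reductase, 1 mM GSH, 0.5 mM NADPH, 0.5 mM cumene hydroperoxide, 0.01% BSA; 30 min compound–enzyme preincubation.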
(qHTS replaces the single test concentration by a dilution series.)

Assay [2] concerns the target Phospholipid hydroperoxide glutathione peroxidase GPX4 (Homo sapiens) (UniProt P36969). Description: Primary qHTS Assay for Inhibitors of Recombinant Selenoprotein Glutathione Peroxidase 4 (GPX4) (AID 1845192). Further: nearly all actives have a fitted effect of over 65% in size. Further: potency means the concentration at half of the fitted maximal effect. The method in brief: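 NADPH consumption followed by fluorescence at 340/450 nm, t=0 and after 15 min at room temperature. Reaction started with cumene hydroperoxide (0.5 mM final) after 30 min compound–GPX4 preincubation; final 200 nM GPX4, 100 nM GR, 1 mM GSH, 0.5 mM NADPH.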

In assay [3] the target is Luciferin 4-monooxygenase (Photinus pyralis) (UniProt P08659). The assay is described as follows: Primary firefly luciferase (FLuc) qHTS assay for identification of artifact compounds. (AID 1845220). Further: nearly all actives have a fitted effect of over 60% in size. The method in brief: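 Cell-free, 1536-well qHTS. Buffer pH 7.6 with 0.01% Tween-20 and 0.05% BSA; 10 uM D-luciferin, 10 uM ATP; 10 nM P. pyralis luciferase; luminescence after 5 min.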

Assay [4] is described as follows: Primary fluorescence-based thiol-reactive (MSTI) qHTS assay for identification of artifact compounds. (AID 1845221). Further: nearly all actives have a fitted effect of over 65% in size. Further: potency means the concentration at half of the fitted maximal effect. An outline of the steps:
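qHTS titration of compound; 4 uM MSTI, PBS pH 7.4, 2% DMSO; 1 h RT, dark; fluorescence 525/598 nm; normalized to Acetyl-MSTI and MSTI; 4-parameter Hill fit.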

Assay [5] relates to Nanoluciferase (engineered Oplophorus gracilirostris luciferase). The assay is described as follows: Primary Nanoluciferase (NLuc) qHTS assay for identification of artifact compounds. (AID 1845222). Further: series mostly up to about 54 µM. The method in brief: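 Compounds are pinned into diluted (1:55) conditioned medium of NLuc-expressing S16 cells and held 15 min at room temperature protected from light. Nano-Glo substrate follows, and luminescence is read 5 min later.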

Assay [6] in a line: Primary redox qHTS assay for identification of artifact compounds. (AID 1845223). An outline of the steps: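 Redox-cycling detection via DTT (250 uM final) oxidation coupled to Amplex Red (25 uM)/HRP (250 mU/mL) in HBSS. 15 min preincubation plus 30 min after DTT, room temperature. Ex/Em 525/598 nm; 4-parameter Hill fit against DMSO and 10 uM DA3003.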

Phospholipid hydroperoxide glutathione peroxidase GPX4 (Homo sapiens), sequence (P36969 whole entry, looked up): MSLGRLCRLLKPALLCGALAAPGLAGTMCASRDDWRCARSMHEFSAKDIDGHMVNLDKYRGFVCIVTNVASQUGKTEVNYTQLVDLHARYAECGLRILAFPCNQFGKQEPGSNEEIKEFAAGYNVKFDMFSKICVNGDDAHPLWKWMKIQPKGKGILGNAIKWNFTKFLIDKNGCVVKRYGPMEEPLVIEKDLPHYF
Glutathione peroxidase 1 (Homo sapiens), sequence (P07203 whole entry, looked up): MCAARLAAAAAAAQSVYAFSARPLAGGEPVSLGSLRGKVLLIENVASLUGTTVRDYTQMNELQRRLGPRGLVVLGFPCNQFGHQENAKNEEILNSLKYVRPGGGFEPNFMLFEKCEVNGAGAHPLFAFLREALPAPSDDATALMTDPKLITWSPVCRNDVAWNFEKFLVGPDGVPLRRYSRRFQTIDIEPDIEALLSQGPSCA

For `O=C(CCCCc1ccc2ccccc2c1)C(F)(F)F`, the Potency result in assay [1], in assay [2], in assay [3], in assay [4], in assay [5] and in assay [6] was “inactive” each time.
`CC(C)=CCCC1(C)Oc2cc3c(c4c2C2C(O4)C(C)(O)CCC21)CN(C(CCC(=O)O)C(=O)O)C3=O` (stereo not given): the Potency result in assay [1], in assay [2], in assay [3], in assay [4], in assay [5] and in assay [6] was “inactive” throughout.
In the case of `O=C(O[C@H]1[C@@H]2C[C@@H]3OC[C@@](O)([C@H]2[C@H](O[C@@H]2O[C@H](CO)[C@@H](O)[C@H](O)[C@H]2O)O3)[C@@H]1O)c1ccccc1`, the Potency result in assay [1], in assay [2], in assay [3], in assay [5] and in assay [6] was “inactive” each time. Besides, the Potency in assay [4] is 5.19 µM (active).
Take `Cn1c(=O)c2nc(/C=C/c3cccc(Cl)c3)n(C)c2n(C)c1=O`: the Potency result in assay [1], in assay [2], in assay [3], in assay [4], in assay [5] and in assay [6] was “inactive” throughout.
With `C=C1[C@H]2CC[C@]3(O)[C@@](CC[C@@H]4[C@](C)(C(=O)O)CCC[C@]43C)(C2)[C@H]1OC(=O)/C(C)=C\C`, the Potency entry in assay [1], in assay [2], in assay [3], in assay [4], in assay [5] and in assay [6] was “inactive” throughout.
Regarding `C=C1CC23CCC4[C@@](C)(CCC[C@@]4(C)C(=O)O)C2CCC1C3` (stereo not given in full), the Potency result in assay [1], in assay [2], in assay [3], in assay [4], in assay [5] and in assay [6] was “inactive” each time.
With `C(#Cc1cccc(CN2CCOCC2)c1)CCN1CCCCC1`, the Potency entry in assay [1], in assay [2], in assay [3], in assay [4], in assay [5] and in assay [6] was “inactive” each time.
As to `COC(=O)[C@H](CC1C=NC=N1)NCC12CC3CC(CC(C3)C1)C2` (stereo not given in full), the Potency result in assay [1], in assay [2], in assay [3], in assay [4], in assay [5] and in assay [6] was “inactive” in each case.
As to `CC(=O)N1CCN(NC(=O)c2ccc(F)cc2)CC1`, the Potency result in assay [1], in assay [2], in assay [3], in assay [4], in assay [5] and in assay [6] was “inactive” throughout.
Consider `CC(=O)N[C@@H](CC(C)C)C(=O)N[C@@H](CCC(=O)O)C(=O)N[C@@H](CCC(=O)O)C(=O)N[C@@H](CC(=O)O)C(=O)Nc1ccc2c(C(F)(F)F)cc(=O)oc2c1` (Ac-LEED-{AFC}), for which the Potency in assay [1] is 22.7 µM (active); in assay [2], 20.2 µM (active). The Potency result in assay [3], in assay [4], in assay [5] and in assay [6] was “inactive” throughout.
With `O=C1NC(Cc2ccc(O)cc2)C(=O)N2CCCC12` (stereo not given), the Potency result in assay [1], in assay [2], in assay [3], in assay [4], in assay [5] and in assay [6] was “inactive” throughout.
For the compound `CC(C)=CCC[C@](C)(O[C@@H]1O[C@H](CO[C@@H]2OC[C@@H](O)[C@H](O)[C@H]2O)[C@@H](O)[C@H](O)[C@H]1O)[C@H]1CC[C@]2(C)[C@@H]1[C@H](O)C[C@@H]1[C@@]3(C)CC[C@H](O[C@@H]4O[C@H](CO)[C@@H](O)[C@H](O)[C@H]4O[C@@H]4O[C@H](CO)[C@@H](O)[C@H](O)[C@H]4O)C(C)(C)[C@@H]3CC[C@]12C`, the Potency result in assay [1], in assay [2], in assay [3], in assay [4], in assay [5] and in assay [6] was “inactive” throughout.
`COc1cc(/C=C/C(=O)OC2CC(OC(C)=O)C(OC(C)=O)C3C2CCC2C(=O)OC(c4ccoc4)CC23C)ccc1O[C@@H]1O[C@H](CO)[C@@H](O)[C@H](O)[C@H]1O` (stereo not given in full): the Potency result in assay [1], in assay [2], in assay [3], in assay [4], in assay [5] and in assay [6] was “inactive” throughout.
For `COc1cc(CC(COC2OC(CO)C(O)C(O)C2O)c2cc(/C=C/CO)cc(OC)c2O)ccc1O` (stereo not given), the Potency entry in assay [1], in assay [2], in assay [3], in assay [5] and in assay [6] was “inactive” in each case. The Potency in assay [4] is 9.22 µM (active).
For the compound `O=c1ccn(C2OC(CO)C(O)C2O)c(=O)[nH]1` (stereo not given), the Potency entry in assay [1], in assay [2], in assay [3], in assay [4], in assay [5] and in assay [6] was “inactive” throughout.
Take `O=C(/C=C/c1ccccc1)OCC1=CC[C@@H]2C(C(=O)O)=CO[C@@H](O[C@@H]3O[C@H](CO)[C@@H](O)[C@H](O)[C@H]3O)[C@H]12`: the Potency entry in assay [1], in assay [2], in assay [3], in assay [4], in assay [5] and in assay [6] was “inactive” each time.
Consider `CCC(C)C1NC(=O)C2CCCN2C(=O)C(C(C)C)NC(=O)c2ccccc2NC(=O)C(Cc2ccc(O)cc2)NC(=O)C(C)NC(=O)C(C(C)O)NC1=O` (stereo not given) (cyclo([2Abz]VPITAY); configuration not given here), for which the Potency result in assay [1], in assay [2], in assay [3], in assay [4], in assay [5] and in assay [6] was “inactive” throughout.
For the compound `C=C1CC[C@H]2[C@@H](/C=C(\C)C(=O)[C@@]3(OC(C)=O)C[C@H](C)[C@H](OC(C)=O)[C@@H]3[C@H]1OC(C)=O)C2(C)C`, the Potency entry in assay [1], in assay [2], in assay [3], in assay [4], in assay [5] and in assay [6] was “inactive” throughout.
Turning to `CC1NC(=O)C(Cc2c[nH]c3ccccc23)NC1=O` (stereo not given), the Potency entry in assay [1], in assay [2], in assay [3], in assay [4], in assay [5] and in assay [6] was “inactive” throughout.
As to `NS(=O)(=O)NCCNc1nonc1C(=Nc1ccc(F)c(Br)c1)NO`, the Potency entry in assay [1], in assay [2], in assay [3], in assay [4], in assay [5] and in assay [6] was “inactive” throughout.
